Structures are written as SMILES. “And” between values parts separate entries of the source, which are not always exact repeats. Equal values may be shown once. About 83,000 compounds went through this panel and 20% of them were active in at least one assay; those are over-represented in the sample as a whole.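 Percent growth is the endpoint: 0 to 100 indicates growth inhibition (40 means 60% inhibition), 0 means no net growth, and negative values indicate cell death.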 Unmarked numbers belong to inactive results. The source made the active and inactive calls. How the source made its calls: active means growth percent below 10; inactive means the rest.

This note sets out measurements from PubChem BioAssay (NCI).

Holding throughout (assay): NCI-60 one-dose screen, 48 h (100 = growth as untreated, 0 = no growth, -100 = all killed)
One test relates to T-47D breast. As to conditions: 10 µM unless noted.
Another test deals with BT-549 breast. As to conditions: 10 µM unless noted.
A further test concerns MDA-MB-435 melanoma. As to conditions: 10 µM unless noted.
In another test the test system is SW-620 colon. As to conditions: 10 µM unless noted.
Another test deals with MCF7 breast.
In another test the test system is HCT-116 colon. As to conditions: 10 µM unless noted.
The test system of a further test is HCC-2998 colon. As to conditions: 10 µM unless noted.
In a further test the test system is KM12 colon. As to conditions: 10 µM unless noted.

For `CC(C)=CCCC(C)C1=C(O)C(=O)C(C)=CC1=O` (configuration not stated), the growth with T-47D breast is -66.9% (active); in the test with BT-549 breast, 24.7%; in the test on MDA-MB-435 melanoma, 102%; with SW-620 colon it was -49.5% (active); in the test on MCF7 breast (10 µM), 66.9%; in the test with MCF7 breast (100 µM), -52.3% (active) and -33.3% (active). The results for the growth in the test on HCT-116 colon, in the test on HCC-2998 colon and in the test with KM12 colon were -85.2% (active), 100% and 86.8%, respectively.

With `COc1cc(/C=C/c2ccnc3ccccc23)cc(OC)c1OC`, the growth was 41.1% in the test with T-47D breast; 11.7% in the test with BT-549 breast; -8.94% (active) in the test with MDA-MB-435 melanoma; 17.4% in the test with SW-620 colon; 16.1% with MCF7 breast (10 µM unless noted); 20% in the test with HCT-116 colon. Further, the growth was 34.6% with HCC-2998 colon and 12.4% in the test on KM12 colon.

In the case of `Cn1c(-c2ccccc2)c(/C=C/C2=[N+](C)c3ccccc3C2(C)C)c2ccccc21`, the growth in the test with T-47D breast is -3.22% (active); in the test with BT-549 breast, 22.1%; with MDA-MB-435 melanoma, 2.09% (active); in the test with SW-620 colon, 14.3%; in the test with MCF7 breast (10 µM unless noted), 4.58% (active); in the test on HCT-116 colon, 9.76% (active). Moreover, the growth with HCC-2998 colon is 27%; with KM12 colon, -22.8% (active).

As for `CCCCCCCCCCCCN1C(C)=CS/C1=C\C=C\c1scc(C)[n+]1CCCCCCCCCCCC`, the growth is 13.8% in the test with T-47D breast; 23.7% in the test with BT-549 breast; 13.6% in the test with MDA-MB-435 melanoma; 30.7% with SW-620 colon; 7.9% (active) in the test on MCF7 breast (10 µM unless noted); 17.7% with HCT-116 colon. For the same molecule, the growth in the test with HCC-2998 colon was 28.4%; in the test on KM12 colon it was 14.8%.

Turning to `CC[n+]1ccc(Nc2ccc(NC(=O)c3ccc(Nc4cc[n+](CC)c5ccc([N+](=O)[O-])cc45)cc3)cc2)cc1`, the growth with T-47D breast was 46.3%; in the test on BT-549 breast, 92.6%; in the test on MDA-MB-435 melanoma it was 74.4%; in the test on SW-620 colon, 92.8%; with MCF7 breast (10 µM unless noted) it was 36.7%; with HCT-116 colon, 65.4%. For the same molecule, the growth was 104% with HCC-2998 colon and 65.5% with KM12 colon.

Regarding `CN1CCC(CN2c3ccccc3Sc3ccccc32)C1` (configuration not stated), the growth with T-47D breast was 93.6%; with BT-549 breast, 89.4%; in the test with MDA-MB-435 melanoma it was 88.5%; in the test with SW-620 colon, 93.7%; with MCF7 breast (10 µM unless noted), 97.7%; in the test with HCT-116 colon, 77.6%. In addition, the growth is 41.4% in the test with HCC-2998 colon and 97.2% in the test on KM12 colon.

Take `CN=C(N)N/N=C(\c1ccccc1)c1ccc(Br)cc1`: the growth in the test on T-47D breast was 39.3%; in the test on BT-549 breast it was 21.5%; in the test on MDA-MB-435 melanoma, -60.8% (active); in the test with SW-620 colon, 29.4%; with MCF7 breast (10 µM unless noted), 4.81% (active); with HCT-116 colon it was 8.58% (active). For the same molecule, the growth was -61.1% (active) with HCC-2998 colon and 9.22% (active) with KM12 colon.

With `Cc1cc(C(N)=O)cc(C)c1C(=O)OCCCl`, the growth was 95.8% in the test with T-47D breast; 111% in the test with BT-549 breast; 98% with MDA-MB-435 melanoma; 103% with SW-620 colon; 101% in the test on MCF7 breast (10 µM unless noted); 97% with HCT-116 colon. The values for the growth with HCC-2998 colon and in the test with KM12 colon were 95.8% and 93.6%, respectively.

Turning to `Cc1onc(-c2ccccc2)c1C(=O)N/N=C/c1cc(Cl)cc(Cl)c1O`, the growth with T-47D breast was 42%; in the test with BT-549 breast, 33.8%; with MDA-MB-435 melanoma, 45.2%; in the test on SW-620 colon, 35.3%; with MCF7 breast (10 µM unless noted), 18.8%; in the test on HCT-116 colon it was 21%. Further, the growth in the test on HCC-2998 colon is 17.1%; with KM12 colon it was 30.6%.

Turning to `CC(/C=N/NC(N)=S)Cc1ccc(C(C)C)cc1` (configuration not stated), the growth was 16.6% in the test with T-47D breast; 64.1% in the test with BT-549 breast; 49.2% in the test with MDA-MB-435 melanoma; 63.5% in the test on SW-620 colon; 49.9% with MCF7 breast (10 µM unless noted); 51.4% with HCT-116 colon. The results for the growth in the test with HCC-2998 colon and in the test on KM12 colon were 51.9% and 89.5%, respectively.

Turning to `COc1ccc(C(Cn2ccnc2)Sc2ccc(Cl)c(Cl)c2)cc1` (configuration not stated), the growth is 79.3% in the test on T-47D breast; 73.2% with BT-549 breast; 84.1% with MDA-MB-435 melanoma; 80.9% in the test with SW-620 colon; 79.6% in the test with MCF7 breast (10 µM unless noted); 48.5% with HCT-116 colon. In addition, the growth was 108% in the test on HCC-2998 colon and 73.7% with KM12 colon.

With `CCCCC(CCc1ccc([N+](=O)[O-])cc1)(C(C)=O)C(=O)OCC` (configuration not stated), the growth in the test on T-47D breast was 90%; with BT-549 breast, 117%; in the test with MDA-MB-435 melanoma it was 100%; in the test with SW-620 colon, 91.4%; in the test with MCF7 breast (10 µM unless noted), 91.1%; with HCT-116 colon, 92.2%. Besides, the growth is 109% with HCC-2998 colon and 92% in the test with KM12 colon.

For the molecule `COC1=CC(=O)c2c(O)c3c(c(O)c2C1=O)CC(C)(O)OC3` (configuration not stated), the growth with T-47D breast was 0.836% (active); with BT-549 breast, 28.1%; with MDA-MB-435 melanoma, -95% (active); in the test with SW-620 colon it was 16.6%; in the test on MCF7 breast (10 µM unless noted) it was -27.1% (active); with HCT-116 colon it was -27.6% (active). In addition, the values for the growth in the test on HCC-2998 colon and with KM12 colon were -20.5% (active) and 9.83% (active), respectively.

For the molecule `Cc1cc(C(=O)c2ccc(Cl)cc2)ccc1O`, the growth in the test with T-47D breast was 97%; in the test on BT-549 breast it was 94.7%; in the test on MDA-MB-435 melanoma it was 95.6%; with SW-620 colon, 98%; with MCF7 breast (10 µM unless noted), 108%; in the test with HCT-116 colon, 84.8%. The growth with HCC-2998 colon was 102%; in the test with KM12 colon, 103%.

In the case of `CN(C)c1ccc2cc3c(cc2c1)Oc1ccccc1N3.[Cl][Zn][Cl]`, the growth in the test with T-47D breast is -18.9% (active); with BT-549 breast, 105%; in the test on MDA-MB-435 melanoma, 6.73% (active); in the test on SW-620 colon it was 11.8%; with MCF7 breast (10 µM unless noted), 3.32% (active); in the test on HCT-116 colon, 8.67% (active). Moreover, the growth is 103% in the test on HCC-2998 colon and 79.6% in the test on KM12 colon.

With `CCCCCCCCCCCC(=O)OC(C)C(=O)NCCCC` (configuration not stated), the growth was 97.9% with T-47D breast; 92.5% in the test on BT-549 breast; 112% in the test with MDA-MB-435 melanoma; 98.5% in the test on SW-620 colon; 94.7% with MCF7 breast (10 µM unless noted); 94.4% in the test with HCT-116 colon. The growth is 80.2% in the test with HCC-2998 colon and 105% in the test with KM12 colon.

Regarding `O=C(NNc1ccccc1)OCc1ccccc1`, the growth with T-47D breast is 69%; with BT-549 breast, 83.1%; in the test with MDA-MB-435 melanoma, 34.1%; in the test with SW-620 colon, 54.3%; with MCF7 breast (10 µM unless noted) it was 104%; in the test with HCT-116 colon, 66%. In addition, the figures for the growth in the test on HCC-2998 colon and in the test with KM12 colon were 75.4% and 19.8%, respectively.
